Hits are enriched below; roughly 1.7% of the tested compounds scored in any of these assays.
PrPC surface inh = inhibitors of human cell surface prion protein PrPC, primary screen, cell-based, TR-FRET. inhibition, % at 13.8 µM. Major prion protein (Homo sapiens), P04156. hit rate 0.43% among 370,000. TR-FRET read-out; in the data active = inhibition above about 24%; note: 0% = median of the test wells and 100% = reference compound wells
BJeLR viability = MLPCN primary cell-based screen for lethality selective to Ras in HRASV12 cells; BJeLR (HRASV12) viability, CellTiter-Glo ATP luminescence, 48 h; inhibition, % (test concentration not listed); hit rate 0.17% among 300,000; in the data active = inhibition above about 50%
Y pestis TopoI = Yersinia pestis topoisomerase I inhibitors, primary screen, biochemical, cleavage product accumulation, plate reader, single point | DNA topoisomerase I (Yersinia pestis CO92) | Y. pestis Topo-I cleavage product accumulation | activity, % at 10 µM | hit rate 0.064% among 360,000; in the data active = activity above about 50%, passing the limit was not always enough
PfHsp40 yeast = rescue of yeast from PfHsp40 toxicity, primary screen, S. cerevisiae, ATP luminescence | growth rescue, % at 12.5 µM | hit rate 0.68% among 340,000 | S. cerevisiae expressing PfHsp40, growth rescue | AID 504582, 2011; in the data active = growth rescue above about 28%, passing the limit was not always enough;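 note: yeast W303a lacking pdr1 and pdr3 grown in galactose medium; growth measured after three days at 30 °C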
PriA SSB inh = inhibitors of Klebsiella pneumoniae PriA binding to SSB C-terminal tail, primary screen, biochemical, AlphaScreen; AID 1272365, 2023; AlphaScreen SSBct-PriA binding, biotinylated peptide; PriA–SSB C-terminal tail interaction (Klebsiella pneumoniae); inhibition, % at 33 µM; hit rate 0.6% among 430,000; in the data active = inhibition mostly above about 37%, no sharp cut-off; inactive = mostly below about 20%;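 note: plate controls were negative control peptide for no effect and reference peptide for full effect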
PrP UTR inh = inhibition of PrP 5' UTR reporter expression; cell-based PrP 5' UTR mRNA reporter, plate reader; hit rate 0.35% among 340,000; inhibition, % (no concentration beside the values); AID 488862, 2010; in the data active = inhibition above about 52%; note: 0 = median of the neutral control wells
* marks the source's active call; other numbers are inactive results; ! = not confirmed by another sample.

`O=C(NCCC(O)c1ccccc1)C(=O)NCc1ccc(F)cc1` (stereo not given) gave PriA SSB inh -13.
CCn1nnnc1NCc1ccc(SC)cc1 was read as PrPC surface inh 7, BJeLR viability 2, Y pestis TopoI 1, PfHsp40 yeast 39*, PriA SSB inh -4 and PrP UTR inh -15.
Cc1ccc(C(=O)NC(=S)Nc2ccccc2C(F)(F)F)cc1C was read as PrPC surface inh -1, BJeLR viability -1, Y pestis TopoI 17, PfHsp40 yeast 32*, PriA SSB inh -2 and PrP UTR inh -21.
Screening Nc1nc(-c2ccccn2)nc2sccc12 returned PriA SSB inh 126*.
Screening O=C(Nc1cccc(-c2ccc3nnc(-c4cccnc4)n3n2)c1)c1ccc(Cl)cc1 returned PriA SSB inh -1.
COc1ccc2nc(N(CCCn3ccnc3)C(=O)Cc3ccc(F)cc3)sc2c1 was read as PriA SSB inh 39*.
Screening O=C(COC(=O)c1ccc(O)cc1)Nc1nnc(-c2ccccc2)o1 returned PriA SSB inh 59*.
O=C(COc1ccccc1)Nc1nnc(S(=O)(=O)N2CCCCCC2)s1 was read as PrPC surface inh -6, BJeLR viability -2, Y pestis TopoI 0, PfHsp40 yeast -1, PriA SSB inh 95* and PrP UTR inh -1.
C/[N+]([O-])=C\c1ccc2ccc3cccnc3c2n1 was read as PriA SSB inh 154*.
For Nc1ccc(/C=C/c2ccccc2)cc1 the results were PriA SSB inh 40*.
Screening COC(=O)C1=NNC2(c3ccc(Cl)cc3)C(=O)N(c3ccccc3)C(=O)C12 (stereo not given) returned PrPC surface inh 6, BJeLR viability -1, Y pestis TopoI -6, PfHsp40 yeast -1, PriA SSB inh 1 and PrP UTR inh -7.
For Fc1ccc(Cn2ccc(-c3cnc(-c4ccccc4)s3)n2)cc1 the results were PrPC surface inh -7, BJeLR viability 3, Y pestis TopoI 28, PfHsp40 yeast 58*, PriA SSB inh -23 and PrP UTR inh -27.
Screening O=S(=O)(O)Sc1ccccc1 returned PrPC surface inh -5 and Y pestis TopoI -1.
Screening Cc1ccc(CNC(=O)c2ccc(Cn3nc(C)c(Cl)c3C)o2)cc1 returned PrPC surface inh 0, BJeLR viability -4, Y pestis TopoI 32, PfHsp40 yeast 154*, PriA SSB inh -2 and PrP UTR inh -16.
Screening c1ccc(-c2n[nH]c(-c3ccccc3)c2-c2nc3ccccc3[nH]2)cc1 returned PrPC surface inh 23, BJeLR viability -5, Y pestis TopoI 5, PfHsp40 yeast 30*, PriA SSB inh 10 and PrP UTR inh -26.
Screening N#CC1=C(N)OC2=C(C(=O)CCC2)C1c1ccc(-c2cccc([N+](=O)[O-])c2)o1 (stereo not given) returned PriA SSB inh 5.
For CCCN1CCCc2cc(CCNC(=O)C(=O)Nc3ccc(OCC)cc3)ccc21 the results were PriA SSB inh 20.
`Cc1ccc(-c2nc3ccccc3c(=O)n2O)cc1` gave PrPC surface inh -2, BJeLR viability 1, Y pestis TopoI 4, PfHsp40 yeast 132*, PriA SSB inh -6 and PrP UTR inh -20.
CCN(CC)c1ccc(C(=C2C=CC(=[N+](CC)CC)C=C2)c2ccc(S(=O)(=O)O)cc2S(=O)(=O)[O-])cc1 was read as PrPC surface inh -123, Y pestis TopoI -16, PfHsp40 yeast -1, PriA SSB inh 82* and PrP UTR inh -1.
Screening Cc1ccc2nc(C3CN(C(=O)Cc4ccc(Cl)cc4)C3)[nH]c2c1 returned PriA SSB inh 2.
Cc1cc(C)c(Nc2cc(S(=O)(=O)O)c(N)c3c2C(=O)c2ccccc2C3=O)c(C)c1 was read as PrPC surface inh -51, Y pestis TopoI -12, PfHsp40 yeast 71*, PriA SSB inh 110 and PrP UTR inh -4.
CC1CC(C)CN(S(=O)(=O)c2ccc(C(=O)Nc3nnc(C4=COCCO4)o3)cc2)C1 (stereo not given) was read as PriA SSB inh 8.
Screening CCOC(=O)Nc1ccc2nc3n(c(=O)c2c1)CCCCC3 returned PrPC surface inh 7, Y pestis TopoI -1, PfHsp40 yeast 1, PriA SSB inh -3 and PrP UTR inh -35.
`CCOC(=O)NC1Cc2ccccc2C1Sc1ccccn1` (stereo not given) gave PrPC surface inh 1, BJeLR viability 2, Y pestis TopoI 3, PfHsp40 yeast 54*, PriA SSB inh -2 and PrP UTR inh -16.
Screening FC(F)(F)c1cccc(N2CCc3cn[nH]c32)c1 returned PrPC surface inh 9, BJeLR viability 7, Y pestis TopoI -2, PfHsp40 yeast 292*, PriA SSB inh -2 and PrP UTR inh -45.
Screening C[C@H](Oc1ccccc1)C(=O)N1CCC(c2nnc(-c3ccsc3)o2)CC1 returned PriA SSB inh -8.
Screening O=C(c1nc2ccccn2c1CNCCCn1cccn1)N1CCCC1 returned PrPC surface inh 1, BJeLR viability -2, Y pestis TopoI -3, PfHsp40 yeast -1, PriA SSB inh -4 and PrP UTR inh -32.
`CCCCn1c(CNC(=O)C23CC4CC(CC(C4)C2)C3)nnc1SCc1ccc(C(F)(F)F)cc1` gave PriA SSB inh 11.
For O=c1cc(-c2ccccc2)oc2cc(O)c(O)c(O)c12 the results were PrPC surface inh 0, Y pestis TopoI -5, PfHsp40 yeast 141*, PriA SSB inh -3 and PrP UTR inh -55.
For COc1ccc(N2CCCS2(=O)=O)cc1NC(=O)c1ccco1 the results were PriA SSB inh -11.

Assay outcomes as filed in PubChem BioAssay.
